We go through six compounds from PubChem BioAssay.

Values joined by “and” are separate entries in the source; they are usually repeats but may differ in a detail not shown here. Identical values can stand only once. Active and inactive are the calls of the source.

A short description of assay [1]: optical density shifts of acrAB sulA E. coli – strain DRC41, OD650, 48 h, E. coli filamentation inducer project, primary screen (AID 1152).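 Note: E. coli MC1000 strain DRC41 lacking acrAB efflux pump and sulA.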 Particulars: higher = more signal, called active from +8 up or from −8 down.
The nature of assay [2]: probe aLefty1 binding on compound microarray – biochemical, small-molecule microarray, 635/667 nm fluorescence, primary screen (AID 1153).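 Note: score merges spot fluorescence with signal-to-noise ratio from the scanned slide images.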 Particulars: higher = more signal.
A short description of assay [3]: plasmodial surface anion channel blockers, osmotic lysis – cell-based, P. falciparum Indochina, OD700, 1 h, primary screen (AID 1154). The following applies: P. falciparum Indochina infected RBC osmotic lysis, higher = more signal, called active from +8 up or from −8 down.
The nature of assay [4]: plasmodial surface anion channel blockers, osmotic lysis – cell-based, P. falciparum Indochina, OD700, 2 h, primary screen (AID 1155).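 Note: lysis reports solute entry through the parasite surface anion channel PSAC.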 Particulars: P. falciparum Indochina infected erythrocytes, higher = more signal, called active from +8 up or from −8 down.
Assay [5] can be described thus: changes in parasitized red cell lysis, either direction – P. falciparum Indochina, OD700, 3 h, PSAC antagonist project, primary screen (AID 1156). The following applies: P. falciparum-infected erythrocytes, osmotic lysis, higher = more signal, called active from +8 up or from −8 down.
Assay [6] can be described thus: plasmodial surface anion channel blockers, osmotic lysis – cell-based, P. falciparum Indochina, OD700, 18 h, primary screen (AID 1157). The following applies: P. falciparum Indochina infected erythrocytes, osmotic lysis OD700, 18 h; higher = more signal, called active from +8 up or from −8 down.
A short description of assay [7]: S6 kinase pathway phospho-S6 level changes – cell-based, A549, cytoblot, luminescence, serum-stimulated, primary screen (AID 1158).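 Note: serum-stimulated A549 lung adenocarcinoma cells; signal is phosphorylated S6 detected by cytoblot immunostaining with HRP secondary.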 Particulars: 5 h, higher = more signal.
The target of assay [8] is NADPH oxidase 2 (Homo sapiens) (UniProt P04839). Put plainly: compounds shifting NOX2 Amplex Red fluorescence – cell-based, HEK293-NOX2, PMA-stimulated, NOX inhibitor project, primary screen (AID 1159). Note: test concentration not given here. Particulars: 45 min, higher = more signal, called active from +8 up or from −8 down.
Chain of NADPH oxidase 2 (Homo sapiens) (P04839 whole entry, looked up): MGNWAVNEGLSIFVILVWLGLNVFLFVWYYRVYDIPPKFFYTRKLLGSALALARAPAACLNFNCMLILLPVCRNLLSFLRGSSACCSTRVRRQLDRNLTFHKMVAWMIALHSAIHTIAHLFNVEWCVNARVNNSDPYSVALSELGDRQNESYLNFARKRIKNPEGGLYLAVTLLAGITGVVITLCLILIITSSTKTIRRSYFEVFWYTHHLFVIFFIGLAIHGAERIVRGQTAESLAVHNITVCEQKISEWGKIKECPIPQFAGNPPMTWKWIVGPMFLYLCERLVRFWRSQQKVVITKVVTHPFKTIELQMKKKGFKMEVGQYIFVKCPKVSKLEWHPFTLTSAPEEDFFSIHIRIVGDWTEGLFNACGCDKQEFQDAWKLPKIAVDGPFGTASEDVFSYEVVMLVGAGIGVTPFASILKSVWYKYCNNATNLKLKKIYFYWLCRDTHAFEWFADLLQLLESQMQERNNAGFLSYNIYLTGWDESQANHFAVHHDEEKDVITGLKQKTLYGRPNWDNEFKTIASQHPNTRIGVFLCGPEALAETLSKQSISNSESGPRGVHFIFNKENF
Assay [9] deals with NADPH oxidase 4 (Homo sapiens) (UniProt Q9NPH5). In words: compounds shifting NOX4 Amplex Red fluorescence – cell-based, HEK293-NOX4, tetracycline-induced, NOX inhibitor project, primary screen (AID 1160). The following applies: HEK293-NOX4, Amplex Red H2O2 fluorescence, 45 min; higher = more signal, called active from +8 up or from −8 down.
Chain of NADPH oxidase 4 (Homo sapiens) (Q9NPH5 whole entry, looked up): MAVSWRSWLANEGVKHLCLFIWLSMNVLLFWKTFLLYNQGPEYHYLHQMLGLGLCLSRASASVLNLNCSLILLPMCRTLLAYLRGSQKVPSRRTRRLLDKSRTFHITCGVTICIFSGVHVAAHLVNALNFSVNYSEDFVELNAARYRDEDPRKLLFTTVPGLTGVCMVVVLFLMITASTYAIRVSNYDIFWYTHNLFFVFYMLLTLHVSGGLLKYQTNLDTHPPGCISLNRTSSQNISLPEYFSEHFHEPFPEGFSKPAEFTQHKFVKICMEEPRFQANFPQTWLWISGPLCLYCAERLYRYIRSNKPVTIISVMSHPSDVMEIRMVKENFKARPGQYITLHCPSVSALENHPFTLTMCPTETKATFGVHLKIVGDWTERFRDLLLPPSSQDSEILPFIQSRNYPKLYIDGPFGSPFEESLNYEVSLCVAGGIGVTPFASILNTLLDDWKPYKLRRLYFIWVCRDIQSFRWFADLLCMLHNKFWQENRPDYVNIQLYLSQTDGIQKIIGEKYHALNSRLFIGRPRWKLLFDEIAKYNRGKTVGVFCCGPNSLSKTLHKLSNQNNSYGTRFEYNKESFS
Assay [10] addresses NADPH oxidase 5 (Homo sapiens) (UniProt Q96PH1). Put plainly: compounds shifting NOX5 Amplex Red fluorescence – cell-based, HEK293-NOX5, NOX inhibitor project, primary screen (AID 1161). The following applies: HEK293-NOX5, ionomycin, 45 min, higher = more signal.
The nature of assay [11]: compound effects on lung adenocarcinoma cell viability – A549, calcein-AM fluorescence, 48 h, basal, profiling panel (AID 1162). Note: test concentration not given here. The following applies: higher = more signal.
Assay [12] in a line: compound effects on differentiated 3T3-L1 adipocyte viability – cell-based, 3T3-L1 adipocytes, calcein-AM fluorescence, 48 h, basal, profiling panel (AID 1163). Note: test concentration not given here. The following applies: 3T3-L1 adipocytes viability, higher = more signal.
Assay [13] is described as follows: compound effects on hepatocellular carcinoma cell viability – HepG2, calcein-AM fluorescence, 48 h, basal, profiling panel (AID 1164). Note: test concentration not given here. Particulars: higher = more signal.
Assay [14] is described as follows: compound effects on multiple myeloma cell viability – MM1S, calcein-AM fluorescence, 48 h, basal, profiling panel (AID 1165).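 Note: viability of MM1S multiple myeloma cells under basal unstimulated conditions; test concentration not given here.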 The following applies: higher = more signal.
Assay [15] in a line: calcein-AM signal in unstimulated myeloma cells – cell-based, calcein-AM fluorescence, 48 h, PK04 Diversity Set, profiling panel (AID 1166).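 Note: cells grown under basal conditions without added stimulus; test concentration not given here.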 The following applies: RPMI8226 myeloma viability, higher = more signal.
Assay [16] in a line: JC-1 mitochondrial signal, unstimulated HepG2 cells – cell-based, JC-1 fluorescence, 24 h, 100 nL compound, profiling panel (AID 1167). Note: test concentration not given here. The following applies: HepG2 mitochondrial potential, higher = more signal.
Assay [17] can be described thus: JC-1 mitochondrial signal, unstimulated adipocytes – cell-based, JC-1 fluorescence, 3T3-L1 adipocytes, 24 h, 100 nL compound, profiling panel (AID 1168). Note: test concentration not given here. The following applies: JC-1 mitochondrial fluorescence, higher = more signal, called active from +8 up or from −8 down.
The nature of assay [18]: JC-1 mitochondrial signal, unstimulated myeloma cells – cell-based, JC-1 fluorescence, RPMI8226, 24 h, 100 nL compound, profiling panel (AID 1169). Note: test concentration not given here. The following applies: JC-1 mitochondrial potential fluorescence, higher = more signal.
Assay [19] in a line: JC-1 mitochondrial signal, unstimulated MM1S myeloma – cell-based, JC-1 fluorescence, 24 h, 100 nL compound, profiling panel (AID 1170). Note: test concentration not given here. The following applies: MM1S mitochondrial potential, higher = more signal.
Assay [20] is described as follows: resazurin metabolic signal in A549 cells – cell-based, resazurin fluorescence, 24 h, PK04 Diversity Set, profiling panel (AID 1171). Note: test concentration not given here. The following applies: A549 viability, higher = more signal, called active from +8 up or from −8 down. A general note: Alamar Blue is a resazurin reagent that responds to reducing activity.

Chain of NADPH oxidase 5 (Homo sapiens) (Q96PH1 whole entry, looked up): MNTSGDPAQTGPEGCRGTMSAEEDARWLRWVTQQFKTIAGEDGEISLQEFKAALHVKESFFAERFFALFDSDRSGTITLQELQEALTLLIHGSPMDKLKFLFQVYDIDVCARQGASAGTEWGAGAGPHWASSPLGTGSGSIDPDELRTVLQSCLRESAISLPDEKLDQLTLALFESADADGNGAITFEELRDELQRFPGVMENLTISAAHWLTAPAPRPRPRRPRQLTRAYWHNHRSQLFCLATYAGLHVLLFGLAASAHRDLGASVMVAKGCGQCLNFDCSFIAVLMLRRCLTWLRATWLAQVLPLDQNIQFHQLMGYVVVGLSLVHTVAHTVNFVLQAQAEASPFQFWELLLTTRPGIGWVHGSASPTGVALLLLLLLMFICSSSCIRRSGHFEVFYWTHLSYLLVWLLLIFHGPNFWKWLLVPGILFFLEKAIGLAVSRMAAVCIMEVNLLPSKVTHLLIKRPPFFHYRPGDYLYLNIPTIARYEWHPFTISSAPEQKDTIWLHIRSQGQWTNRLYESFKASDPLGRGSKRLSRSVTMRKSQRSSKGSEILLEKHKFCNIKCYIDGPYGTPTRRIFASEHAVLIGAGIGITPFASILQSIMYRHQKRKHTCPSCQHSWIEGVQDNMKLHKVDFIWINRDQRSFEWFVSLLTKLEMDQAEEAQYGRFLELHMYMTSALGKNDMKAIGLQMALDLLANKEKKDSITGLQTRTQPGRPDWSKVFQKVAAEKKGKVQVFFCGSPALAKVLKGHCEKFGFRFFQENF

Turning to `C=CCN(C(=O)C(c1cccs1)N(C(=O)/C=C\C(=O)O)C(C)(C)CO)c1ccc(OC)cc1` (stereo not given), the z-score in assay [1] is 3.97 (inactive) and 3.23 (inactive); in assay [3], 0.292 (inactive) and 3.92 (inactive); in assay [4], -0.775 (inactive) and -0.466 (inactive); in assay [5], 0.029 (inactive) and -0.675 (inactive); in assay [6] it was -1.05 (inactive) and -1.12 (inactive); in [7], 1.97 and 1.04. The z-score was 0.0253 (inactive) and -0.0835 (inactive) in [8]; -0.464 (inactive) and -0.814 (inactive) in [9]; -0.126 and 0.853 in [10]; 3.04 and 1.76 in assay [11]; 1.09 and 0.718 in assay [12]; 0.717 and 1.1 in [13]. Further, the z-score was 1.61 and 1.55 in assay [14]; -0.223 and 1.05 in assay [15]; 1.16 and 0.287 in assay [16]; 2.24 (inactive) and 0.954 (inactive) in [17]; -0.567 and 0.754 in assay [18]; 0.212 and 0.326 in assay [19]. In addition, the z-score in assay [20] was 0.579 (inactive) and -0.0357 (inactive). For the same compound, the composite z-score in [2] is -0.0722 and 0.121.

With `CCN1C(=O)[C@H]2[C@H]3[C@H](O)[C@H](O)CC(=NNC(=O)OCc4ccc(OC)cc4)[C@H]3CC[C@H]2C1=O`, the z-score in [1] was 0.386 (inactive); in assay [3], 3.18 (inactive); in assay [4] it was -0.464 (inactive); in [5], 0.175 (inactive); in assay [6] it was 0.232 (inactive); in assay [7] it was 0.479. For the same compound, the z-score is -0.447 (inactive) in assay [8]; 0.0987 (inactive) in [9]; 0.0869 in assay [10]; 0.173 in assay [11]; -0.402 in assay [12]; 1.33 in assay [13]. Moreover, the z-score in assay [14] is 0.436; in assay [15], -0.261; in assay [16], 0.385; in assay [17] it was -0.596 (inactive); in [18] it was -0.236; in assay [19], -0.00926. In addition, the z-score in assay [20] was -0.947 (inactive). The composite z-score in assay [2] is 0.792.

Take `CCCNC(=O)OC[C@H]1O[C@H](CCON=C(C)CCC(=O)OC[C@H]2O[C@H](C#Cc3ccccc3)C=C[C@@H]2Oc2ccc(C)cc2)C=C[C@@H]1Oc1ccc(OC)cc1`: the z-score is 0.181 (inactive) in assay [1]; 0.77 (inactive) in assay [3]; 0.329 (inactive) in [4]; -0.107 (inactive) in [5]; 0.097 (inactive) in [6]; -0.591 in assay [7]. In addition, the z-score in assay [8] was 0.333 (inactive); in assay [9] it was 0.854 (inactive); in assay [10] it was -0.746; in [11], -0.284; in assay [12], -0.182; in assay [13] it was -0.433. For the same compound, the z-score in assay [14] is -0.321; in assay [15] it was 0.0363; in [16], 1.38; in assay [17], -1.31 (inactive); in [18], 0.15; in assay [19], -0.435. Moreover, the z-score in [20] is 0.835 (inactive). Also, in assay [2], the composite z-score is -0.0917.

For the compound `C=CCN(C(=O)C(c1cccs1)N(C(=O)/C=C\C(=O)O)C(C)(C)CO)C(C)(C)C` (stereo not given), the z-score is 2.48 (inactive) and 1.85 (inactive) in assay [1]; -0.534 (inactive) and -0.537 (inactive) in [3]; -1.13 (inactive) and -0.574 (inactive) in [4]; -0.936 (inactive) and -0.092 (inactive) in assay [5]; -1.37 (inactive) and -0.725 (inactive) in assay [6]; 1.6 and 0.974 in assay [7]. Also, the z-score in assay [8] was -0.192 (inactive) and -0.0748 (inactive); in assay [9] it was -0.755 (inactive) and -0.588 (inactive); in assay [10], 0.163 and 0.51; in assay [11], 0.923 and 0.435; in assay [12], 0.373 and 0.179; in [13], 1.24 and 1.74. For the same compound, the z-score in assay [14] was 0.151 and 1.58; in [15], -0.161 and 0.234; in assay [16], 1.04 and 1.38; in assay [17], 0.19 (inactive) and 0.713 (inactive); in [18], -0.82 and 0.0107; in [19], 0.0872 and 0.0595. In assay [20], the z-score was -0.465 (inactive) and -0.596 (inactive). The composite z-score in assay [2] was -0.0647 and -0.103.

For `CCCCCN1CC=CC23O[C@@H]4C=CCCOC(=O)C4[C@H]2C(=O)N(C(C)CO)[C@@H]3C1=O` (stereo not given in full), the z-score in assay [1] is 1.5 (inactive) and 0.971 (inactive); in [3], 2.38 (inactive) and 0.551 (inactive); in assay [4], 0.174 (inactive) and 0.44 (inactive); in [5], 0.833 (inactive) and 0.233 (inactive); in assay [6] it was 0.0882 (inactive) and 0.454 (inactive); in assay [7], 0.154 and 0.166. Moreover, the z-score in assay [8] was 1.27 (inactive) and 1.08 (inactive); in [9], 0.164 (inactive) and 0.696 (inactive); in assay [10], 2.09 and 2.43; in [11] it was -0.345 and -0.691; in assay [12] it was 0.94 and -0.707; in assay [13], -1.46 and -0.31. Moreover, the z-score in [14] was 0.737 and 0.402; in assay [15], 0.254 and -0.282; in assay [16], -0.473 and -1.11; in [17] it was -0.354 (inactive) and -0.522 (inactive); in [18] it was 0.861 and -0.0156; in assay [19] it was -0.141 and 0.641. For the same compound, the z-score in [20] is 1.08 (inactive) and 0.713 (inactive). The composite z-score in assay [2] is -0.962 and 1.57.

On to `C[C@@H]1CN2[C@@H](CC[C@@H](C)[C@@H]2c2ccc(Br)cc2)C(=O)O1`, for which the z-score in assay [1] is -1.42 (inactive) and 0.0426 (inactive); in assay [3], 0.169 (inactive) and -0.313 (inactive); in assay [4], 0.279 (inactive) and -1.09 (inactive); in assay [5], -0.425 (inactive) and -0.16 (inactive); in assay [6] it was 0.125 (inactive) and -1.18 (inactive); in assay [7], -0.0649 and 1.61. Besides, the z-score in [8] was 1.55 (inactive) and -0.12 (inactive); in [9], -1 (inactive) and 0.168 (inactive); in assay [10], 0.0337 and 0.614; in assay [11], -0.133 and 0.551; in assay [12], 0.706 and 0.0322; in assay [13], -0.163 and 0.959. Further, the z-score was 0.248 and 0.391 in [14]; -0.0928 and 0.767 in assay [15]; 0.446 and 0.56 in [16]; -0.0606 (inactive) and 0.229 (inactive) in assay [17]; 0.05 and 0.203 in assay [18]; 1.26 and -0.901 in assay [19]. In assay [20], the z-score was 0.131 (inactive) and -1.45 (inactive). Also, the composite z-score in assay [2] was 0.0367 and -0.275.
